Screening results as filed in PubChem.
Hits are enriched below; roughly 2.7% of the tested compounds scored in any of these assays.
NadD inh = inhibitors of Staphylococcus aureus NadD; purified NadD enzyme, colorimetric absorbance read-out; inhibition, % at 20 µM; 0.78% of 360,000 active; AID 602399; in the data active = inhibition above about 26%
MsrA inh = inhibitors of bovine MsrA; AID 651718; 0.75% of 360,000 active; purified bovine MsrA, absorbance read-out; inhibition, % at 15.5 µM; in the data active = inhibition above about 4.5%
MsrA act = activates bovine MsrA enzyme. 0.3% of 360,000 active. activation, % at 10.6 µM. AID 602163. purified bovine MsrA, absorbance read-out; in the data active = activation above about 7.5%
rCAG binder = molecules binding r(CAG) RNA repeats; inhibition, % at 3 µM; 1.3% of 370,000 active; r(CAG) RNA repeat, TO-PRO-1 dye displacement fluorescence;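 active = inhibition above the plate cutoff, the mean of all test compounds on that plate plus 3 SD, cut at about 35% in these data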;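 note: higher means more dye released from RNA so lower well fluorescence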
Of the large screens only hits and unclear results are named; the others gave an inactive call.

CSc1cccc(-n2cc(-c3ccc4c(c3)OCO4)[nH]c2=O)c1	NadD inh 39 (no result: MsrA inh, rCAG binder)
CN1CCN(C/C(=C2/N=C(c3ccccc3)OC2=O)N(C)C)CC1	MsrA inh 4.6
N#Cc1c(N2CCCC(O)C2)nc(N)c2c(N)nc3c(c12)CC(=O)N3C12CC3CC(CC(C3)C1)C2 (centres undefined)	NadD inh 57
CCOc1ccc(-c2cc(C(=O)NCCCN3CCN(CC)CC3)c3ccccc3n2)cc1	MsrA inh 4.6
C=CCN1N=C(/C=C/c2ccc(C)cc2)CCC1=O	MsrA inh 4.6
COc1ccc(Cl)cc1C(Nc1cccnc1)c1ccc2cccnc2c1O (centres undefined)	NadD inh 40
COc1cc(NS(=O)(=O)c2ccc(NC(=O)/C(=C\c3ccccc3OC)NC(=O)c3ccccc3)cc2)nc(OC)n1	NadD inh 31, rCAG binder 63
Cc1ccc(S(=O)(=O)N2CCN(C(=O)/C=C/c3ccco3)CC2)cc1	none
CN(C)S(=O)(=O)c1ccc(C(=O)OC2CCOC2=O)cc1 (centres undefined)	none
Cc1cnc(NC(=O)c2cc3c(C)nn(Cc4ccccc4Cl)c3s2)s1	none
CCCCOc1ccc(S(=O)(=O)NC(=O)C2(C)CCN2C(=O)c2c(C)noc2C)cc1 (centres undefined)	none
COC(=O)/C=C1/S/C(=N/N=C/c2ccco2)NC1=O	MsrA inh 4.6
Nc1ccc(CCn2ccnc2)cc1	NadD inh 34.3
COCCNC(=O)Cn1nc(-c2ccccc2C)ccc1=O	none
Brc1ccc2nc(-c3ccco3)c(CC3CCCCC3)n2c1	none
CC1(C(=O)NS(=O)(=O)c2ccccc2Cl)CCN1C(=O)C1(c2ccc(Cl)cc2)CCC1 (centres undefined)	rCAG binder 47.2
O=C(Nc1ccc(NC(=O)c2cc([N+](=O)[O-])ccc2N2CCOCC2)cc1)c1cccs1	MsrA inh 4.6
O=C(COC(=O)c1ccc(F)cc1F)Nc1cccnc1Cl	none
Cc1c(C(=O)O)cccc1-n1c(C)cc(/C=N/NC(=O)c2cc3ccccc3o2)c1C	MsrA inh 4.6
COC(=O)CCC(=O)Nc1ccc(S(=O)(=O)Nc2cc(OC)nc(OC)n2)cc1	none
CCc1nnc(NS(=O)(=O)c2ccc(NC(=O)c3ccccc3O)cc2)s1	none
O=C(COc1ccc2ccccc2c1)Nc1ccccc1C(=O)O	none
CC1CCN(S(=O)(=O)c2ccc(Cl)cc2Br)CC1	MsrA inh 8.8
O=S(=O)(Nc1nnc(-c2ccccc2)s1)c1ccc(Cl)cc1	rCAG binder 73.6
Cc1ccccc1/C=N/Nc1nc2ccccc2[nH]1	none
Cc1ccc(N(Cc2cc3ccc(C)cc3[nH]c2=O)S(=O)(=O)c2ccccc2)cc1	none
CN(C)c1ccc(/C=C2\SC(=O)N(CC(O)Cn3c4ccccc4c4ccccc43)C2=O)cc1 (centres undefined)	NadD inh 33.3
Cc1ccc(C2=NN=C(NC(=O)CSc3nnc4c5ccccc5n(C)c4n3)SC2)cc1	NadD inh 82 (no result: MsrA inh, rCAG binder)
O=C(CN1C(=O)/C(=C\c2ccco2)SC1=S)Nc1ccc(O)cc1C(=O)O	rCAG binder 88
N#C/C(=C\c1ccc(N2CCCC2)c([N+](=O)[O-])c1)c1nc2ccccc2[nH]1	NadD inh 31.5
Cc1ccc(Cc2nnc(SCC(=O)Nc3ccccc3Cl)[nH]c2=O)cc1	none
COC(=O)[C@H]1C[C@H](C(=O)O)[C@@H](C)C1(C)C	none
Cc1ccc(/C=C2/SC(=S)N(C3CCCCC3)C2=O)o1	rCAG binder 55
Cc1cc(/C=N/NC(=O)Cn2c3ccccc3c(=O)c3ccccc32)c(C)n1-c1ccccc1	NadD inh 44.9
Cc1cc(C)cc(N(CC(=O)NCCSCc2ccccc2)S(C)(=O)=O)c1	none
CC1(NC(=O)Nc2cccc(Br)c2)CCS(=O)(=O)C1 (centres undefined)	none
Cc1cc(/C=C\c2ccc3cc(N(C)C)ccc3[n+]2C)c(C)n1-c1ccccc1	NadD inh 74.2 (no result: MsrA inh, rCAG binder)
COc1ccc(/C=C2\Oc3cc(OCC(=O)N4CCC[C@H]4C(=O)O)ccc3C2=O)cc1OC	none (no result: MsrA inh, rCAG binder)
Cc1c(O)ccc(/C=N/Nc2nc(-c3cccnc3)nc3ccccc23)c1O	NadD inh 36.4
CCCc1nc2sc3c(SCC(=O)NCc4ccco4)ncnc3c2c2c1CCC2	NadD inh 33.9
Cc1cccc(NC(=O)Cn2c(O)c(N=NC(=O)c3ccccc3O)c3ccccc32)c1	NadD inh 34.9
COc1ccc(NC(=O)CN2C(=O)/C(=C3\SC(=S)N(C4CCS(=O)(=O)C4)C3=O)c3ccccc32)cc1 (centres undefined)	NadD inh 32.0
COc1ccc(C2c3[nH]c4ccccc4c3C[C@H]3C(=O)N(c4ccccc4C(=O)N4CCC[C@@H]4C(=O)O)C(=O)N23)cc1 (some centres undefined)	none
O=C(NN=Cc1c(F)c(F)c(F)c(F)c1F)c1ccc(NS(=O)(=O)c2cccs2)cc1	none
CCCC(NC(=O)Cc1c(C)c2cc3c(C)c(C)oc3c(C)c2oc1=O)C(=O)N[C@@H](Cc1ccccc1)C(=O)O (some centres undefined)	none
O=C(Cc1csc(NC(=O)Nc2cccc(Cl)c2)n1)NCc1cccnc1	none
Cc1cc(C)c2nc(-c3ccccn3)cc(C(=O)Nc3ccc(S(=O)(=O)Nc4cc(C)on4)cc3)c2c1	NadD inh 61.2
COc1ccc(C2CCc3cc4c(cc3C2=NO)OCO4)cc1OC (centres undefined)	none
O=C1/C(=C\c2ccco2)SC(=S)N1Cc1ccccc1	none
O=C(NCCCNc1ccc(C(F)(F)F)cc1[N+](=O)[O-])c1cc(F)c(F)cc1Cl	MsrA act 8.7
O=[N+]([O-])c1ccccc1C=NNC(=S)NN=Cc1ccccc1[N+](=O)[O-]	none
CCOC(=O)C1=CN(CC2CCCCC2)CCC1=O	none
CCCCn1c(N)c(N(CCOC)C(=O)c2ccc(N3CCCC3=O)cc2)c(=O)[nH]c1=O	none
O=C(Nc1ccc(Cl)cc1)Nc1nnc(CSCc2ccc(Cl)cc2)s1	none
CCC(=O)OC1(C)C(=O)C=C2C=C(c3ccc(C#N)cc3)OC=C2C1=O (centres undefined)	rCAG binder 42.4
CCCCCCCCN1C(=O)[C@@H](CC(=O)NCCCOC)C[C@@]2(C(=O)OC)C1=C[C@H](COCc1ccccc1)O[C@@H]2C	none (no result: NadD inh, MsrA inh, MsrA act)
CC(C)c1cc(N=NC(N)=O)cc(C(C)C)c1O	MsrA inh 4.6
C[n+]1c(/C=C/c2ccc(O)cc2)ccc2ccccc21	none
COc1ccccc1NC(=O)CSc1nc(O)cc(=O)n1-c1ccccc1OC	rCAG binder 40
Cc1ccc(CNC(=O)CSc2nnc(CNC(=O)c3ccccc3)o2)cc1	none
COc1ccc(C(=O)Nc2nnc(CC(=O)N/N=C/c3ccc(O)cc3O)s2)cc1	NadD inh 33.8
Oc1ccc(N=Nc2ccc3c(c2)OCCO3)c2ncccc12	NadD inh 27.2
Cn1cc(C(=O)N/N=C/C(Br)=C\c2ccccc2)ccc1=O	MsrA inh 5.4
Cc1ccc(SCC(=O)NC2CCCCCC2)cc1	none
Cc1ccccc1OCC(=O)N(Cc1ccco1)c1c(N)n(Cc2ccccc2)c(=O)[nH]c1=O	none
O=C(NCCc1ccccc1)c1ccc2nc(-c3ccco3)c(-c3ccco3)nc2c1	NadD inh 40 (no result: MsrA inh, rCAG binder)
O=c1c2ccccc2sn1-c1nccs1	MsrA act 17
